This excerpt belongs to a sample that is enriched for the strongest signals.
Each substance was assayed on GlcNAc(b1-3)Gal(b1-4)GlcNAc(b1-3)Gal(b1-4)GlcNAc(b1-2)[GlcNAc(b1-3)Gal(b1-4)GlcNAc(b1-3)Gal(b1-4)GlcNAc(b1-6)]Man(a1-6)[GlcNAc(b1-3)Gal(b1-4)GlcNAc(b1-3)Gal(b1-4)GlcNAc(b1-2)Man(a1-3)]Man(b1-4)GlcNAc(b1-4)[Fuc(a1-6)]GlcNAc (assay: glycan array binding signal (z-score within array); higher = stronger binding). Settings: glycan notation: IUPAC condensed, linker removed.
Method in brief: (§1)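 Arrays were curated from the Consortium for Functional Glycomics database, 3228 in total, and kept only where the protein sequence was available. Binding is expressed as a within-array Z-score. This score was averaged across arrays of the same protein sequence at different concentrations or buffers and across linkers, and negative values can be read as non-binding.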

Avaren (Actinomycete K97), sequence (chain, as listed by the source): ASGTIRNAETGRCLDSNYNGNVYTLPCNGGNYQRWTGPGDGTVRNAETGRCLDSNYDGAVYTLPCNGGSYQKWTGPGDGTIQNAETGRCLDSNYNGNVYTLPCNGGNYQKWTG
PILRb (Mus musculus), Q2YSF2, sequence (Q2YSF2 entry or part of it): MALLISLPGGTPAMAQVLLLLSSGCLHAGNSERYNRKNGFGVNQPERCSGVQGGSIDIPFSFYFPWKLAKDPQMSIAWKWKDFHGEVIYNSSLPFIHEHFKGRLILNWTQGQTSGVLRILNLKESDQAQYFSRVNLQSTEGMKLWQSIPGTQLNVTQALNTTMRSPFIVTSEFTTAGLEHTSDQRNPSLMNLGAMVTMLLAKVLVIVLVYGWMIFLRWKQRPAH
wLAT-1A (Homo sapiens), Q01650, sequence (Q01650 whole entry): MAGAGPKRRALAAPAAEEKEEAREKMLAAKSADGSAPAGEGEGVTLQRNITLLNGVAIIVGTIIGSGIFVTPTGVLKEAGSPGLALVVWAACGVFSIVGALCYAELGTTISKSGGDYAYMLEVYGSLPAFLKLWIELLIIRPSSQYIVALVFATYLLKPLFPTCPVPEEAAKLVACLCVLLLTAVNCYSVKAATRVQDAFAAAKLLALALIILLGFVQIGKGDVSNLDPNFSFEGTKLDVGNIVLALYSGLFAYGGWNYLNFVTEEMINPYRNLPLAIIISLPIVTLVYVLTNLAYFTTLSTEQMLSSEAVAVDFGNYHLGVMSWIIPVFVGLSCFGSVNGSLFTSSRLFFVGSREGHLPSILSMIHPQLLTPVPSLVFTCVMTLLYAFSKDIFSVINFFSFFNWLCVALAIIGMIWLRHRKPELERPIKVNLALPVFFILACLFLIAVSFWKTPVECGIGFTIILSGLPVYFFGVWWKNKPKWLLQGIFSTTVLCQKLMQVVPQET
CHI3L1 (Homo sapiens), P36222, sequence (P36222 whole entry): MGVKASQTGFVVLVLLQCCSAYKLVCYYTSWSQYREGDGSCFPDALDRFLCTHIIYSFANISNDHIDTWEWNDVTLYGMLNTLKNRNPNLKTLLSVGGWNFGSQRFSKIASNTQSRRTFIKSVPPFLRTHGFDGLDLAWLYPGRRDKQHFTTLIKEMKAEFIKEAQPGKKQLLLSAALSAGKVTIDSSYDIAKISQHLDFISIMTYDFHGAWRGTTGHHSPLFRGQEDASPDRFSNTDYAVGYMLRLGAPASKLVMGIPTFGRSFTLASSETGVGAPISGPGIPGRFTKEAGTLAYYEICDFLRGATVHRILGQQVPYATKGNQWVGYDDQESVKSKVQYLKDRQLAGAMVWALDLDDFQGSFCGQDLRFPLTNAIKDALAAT
PILRa (Mus musculus), Q2YSF3, sequence (Q2YSF3 entry or part of it): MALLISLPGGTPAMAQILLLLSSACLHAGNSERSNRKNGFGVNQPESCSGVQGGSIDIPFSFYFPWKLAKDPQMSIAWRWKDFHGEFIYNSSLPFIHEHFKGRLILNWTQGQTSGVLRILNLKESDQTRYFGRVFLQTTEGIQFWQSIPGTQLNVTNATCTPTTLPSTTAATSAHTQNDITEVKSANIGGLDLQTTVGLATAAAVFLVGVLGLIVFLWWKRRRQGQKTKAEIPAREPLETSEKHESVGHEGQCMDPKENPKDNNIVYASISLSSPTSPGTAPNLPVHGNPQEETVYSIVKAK
Neurocan (Homo sapiens), O14594, sequence (O14594 other isoform, or with tags, fused parts or gaps): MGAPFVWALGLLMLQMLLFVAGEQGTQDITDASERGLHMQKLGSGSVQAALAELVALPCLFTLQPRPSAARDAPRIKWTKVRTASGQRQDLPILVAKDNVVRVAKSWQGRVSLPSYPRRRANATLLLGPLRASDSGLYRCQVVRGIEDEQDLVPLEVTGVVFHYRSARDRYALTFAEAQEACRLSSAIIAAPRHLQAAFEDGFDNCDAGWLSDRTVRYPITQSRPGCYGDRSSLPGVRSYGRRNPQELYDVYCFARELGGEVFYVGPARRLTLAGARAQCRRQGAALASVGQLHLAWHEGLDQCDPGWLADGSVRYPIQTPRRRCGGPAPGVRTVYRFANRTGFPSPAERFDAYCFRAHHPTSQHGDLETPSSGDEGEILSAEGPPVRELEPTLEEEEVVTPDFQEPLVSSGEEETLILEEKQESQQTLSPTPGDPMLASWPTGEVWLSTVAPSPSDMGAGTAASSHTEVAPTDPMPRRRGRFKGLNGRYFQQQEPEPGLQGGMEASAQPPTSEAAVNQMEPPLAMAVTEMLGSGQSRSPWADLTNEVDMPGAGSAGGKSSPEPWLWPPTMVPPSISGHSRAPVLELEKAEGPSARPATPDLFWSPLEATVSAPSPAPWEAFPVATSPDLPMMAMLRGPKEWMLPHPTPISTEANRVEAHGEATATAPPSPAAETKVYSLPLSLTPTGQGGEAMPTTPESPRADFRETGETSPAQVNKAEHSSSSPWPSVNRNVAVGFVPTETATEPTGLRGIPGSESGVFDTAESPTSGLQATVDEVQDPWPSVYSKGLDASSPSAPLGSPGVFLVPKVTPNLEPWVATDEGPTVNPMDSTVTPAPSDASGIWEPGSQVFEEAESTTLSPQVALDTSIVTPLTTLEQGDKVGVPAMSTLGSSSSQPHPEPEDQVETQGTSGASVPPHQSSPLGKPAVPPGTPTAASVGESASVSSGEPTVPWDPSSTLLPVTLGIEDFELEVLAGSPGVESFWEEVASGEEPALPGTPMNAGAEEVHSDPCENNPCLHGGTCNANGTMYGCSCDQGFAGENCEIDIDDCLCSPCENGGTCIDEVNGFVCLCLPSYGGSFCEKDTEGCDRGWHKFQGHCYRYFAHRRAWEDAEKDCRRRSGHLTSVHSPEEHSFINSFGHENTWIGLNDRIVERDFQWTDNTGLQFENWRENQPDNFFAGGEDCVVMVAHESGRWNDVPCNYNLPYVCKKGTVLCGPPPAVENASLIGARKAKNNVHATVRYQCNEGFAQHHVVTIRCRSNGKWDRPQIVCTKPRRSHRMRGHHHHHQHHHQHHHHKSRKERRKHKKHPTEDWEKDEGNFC
Regenerating Gene IV (Homo sapiens), Q9BYZ8, sequence (Q9BYZ8 whole entry, looked up): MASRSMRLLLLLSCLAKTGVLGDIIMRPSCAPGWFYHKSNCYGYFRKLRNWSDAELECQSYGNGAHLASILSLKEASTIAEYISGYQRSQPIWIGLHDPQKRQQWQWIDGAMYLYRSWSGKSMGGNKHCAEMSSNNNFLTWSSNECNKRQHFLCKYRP

Substance	glycan array binding signal (z-score)
MpAFP RI GFP (Marinomonas primoryensis)	1.29
Siglec-8 (Homo sapiens), Q9NYZ4	0.434
Avaren (Actinomycete K97)	-0.046

Each substance was assayed on GlcNAc(b1-4)GlcNAc(b1-4)GlcNAc(b1-4)GlcNAc(b1-4)GlcNAc in the same assay as above. Settings: glycan notation: IUPAC condensed, linker removed.
Method in brief: as §1

Substance	glycan array binding signal (z-score)
PILRb (Mus musculus), Q2YSF2	-0.432
Siglec-8 (Homo sapiens), Q9NYZ4	-0.111
CHI3L1 (Homo sapiens), P36222	14.5
Neurocan (Homo sapiens), O14594	-0.99

The substances below were run on GlcNAc(b1-6)GalNAc in the same assay as above. Settings: glycan notation: IUPAC condensed, linker removed.
Method in brief: as §1

Substance	glycan array binding signal (z-score)
PILRb (Mus musculus), Q2YSF2	-0.025
wLAT-1A (Homo sapiens), Q01650	0.369
Avaren (Actinomycete K97)	-0.119

These substances were tested on GlcNAc3Prop(b1-4)GlcNAc in the same assay as above. Settings: glycan notation: IUPAC condensed, linker removed.
Method in brief: as §1

Substance	glycan array binding signal (z-score)
CHI3L1 (Homo sapiens), P36222	-0.044
wLAT-1A (Homo sapiens), Q01650	0.213
Regenerating Gene IV (Homo sapiens), Q9BYZ8	-0.463
PILRa (Mus musculus), Q2YSF3	-0.331

Reference: the supplement of paper PMC8728848
